Bfl-1 A1 inh – inhibitors of the anti-apoptotic protein A1, read as caspase activation; MEF A1-2A-BIM cells, Caspase-Glo 3/7 luminescence, 3 h; percent of clofoctol response, vehicle zero; caspase activation, % (no concentration beside the values); 0.066% of 330,000 active;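 active = over half of replicate activation scores above 10%, or exactly half above 10 with the replicate mean above 10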
Beta apoptosis – beta cell apoptosis inhibition; 0.8% of 300,000 active; INS-1E cytokine-induced death, ATP luminescence, 48 h; percent of positive-control rescue, neutral wells zero; protection from apoptosis, % (concentration not given with the values);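 active = Every replicate reaches about 75%, or at least half do and their mean reaches it too, limit read from the data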;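 also: higher means more ATP so stronger rescue from cytokine killing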
CSC inhib – blocks cancer stem cells | cancer stem cell-like cells viability, luminescence | inhibition, % at 7.5 µM | 1.1% of 300,000 active; in the data active = inhibition above about 75%; tested in HMLE shEcad cells
aSyn 5UTR inh – 5' untranslated region of α-synuclein, MLPCN primary screen | alpha-synuclein 5'UTR reporter, inhibitor activity | inhibition, % (tested at 7.5 µM) | 0.82% of 300,000 active | AID 1813; in the data active = inhibition above about 60%;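 also: H4 neuroglioblastoma cells stably carrying SNCA 5'UTR luciferase fusion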
Mdm2-MdmX inh – human Mdm2/MdmX binding inhibition; inhibition, % at 8 µM; 3% of 330,000 active; AID 485346; O15151+Q00987; SaOS-2 split-luciferase Mdm2/MdmX complementation, luminescence;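 active = inhibition of at least 50% at 8 µM in the primary screen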
Mdm2 MdmX conf – human Mdm2/MdmX binding inhibition, confirmed; inhibition, % at 8 µM; shares compounds with Mdm2-MdmX inh; luminescent assay; 55% of 10,000 active; in the data active = inhibition above about 40%
FLuc counter – full-length luciferase inhibition in Mdm2/MdmX counter-screen; AID 504607; shares compounds with Mdm2-MdmX inh; 77% of 6,200 active; inhibition, % at 8 µM; SaOS-2 full-length luciferase counterscreen, luminescence;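 active = mean inhibition at 8 µM reaching about 37%, which flags the compound as non-specific, limit read from the data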;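 also: p53-null SaOS-2 cells with luciferase driven by a doxycycline-inducible promoter; compound on cells about two nights before reading with doxycycline added after day one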
Each line names hits and unclear results; the compound was inactive in the other large screens (follow-up assays come after a bar, where shown). Hits are enriched below; roughly 4.1% of the tested compounds scored in any of these assays.

CCCNC(=O)c1ccccc1NC(=O)Cc1ccc(OC)c(S(=O)(=O)N2CCOCC2)c1	none
CC(Oc1ccc(Br)cc1)C(=O)NCCCN1CCCC1=O (stereo not given)	none (no result: aSyn 5UTR inh)
COc1ccc2ccccc2c1CNC(C)c1ccccc1 (stereo not given)	none
COC(=O)c1ccc(C2c3[nH]c4ccccc4c3C[C@H]3C(=O)N(C)CC(=O)N23)cc1 (stereo not given in full)	none
COc1ccc(CCn2c(=N)c(C(=O)NC3CCCC3)cc3c(=O)n4cccc(C)c4nc32)cc1	Mdm2-MdmX inh 88.0 | Mdm2 MdmX conf 52.6 | FLuc counter 57.7
Cc1noc(C)c1CSc1nnc2n(-c3ccccc3)c(=O)c3ccccc3n12	none
Cc1ccc(Nc2ccc([N+](=O)[O-])ccc2=O)cc1	none (no result: Beta apoptosis, CSC inhib)
COC(=O)/C=C1\SC(=NC(=O)c2ccc(-c3ccccc3)cc2)NC1=O	none (no result: aSyn 5UTR inh)
O=C(NC(Nc1nc2ccc([N+](=O)[O-])cc2s1)(C(F)(F)F)C(F)(F)F)c1ccccc1Cl	Beta apoptosis 109.2, CSC inhib 97.8, aSyn 5UTR inh 85.7, Mdm2-MdmX inh 100.4 | Mdm2 MdmX conf 100.1 | FLuc counter inactive
Oc1ccc(O)c(/C(=N/Nc2ccccc2)c2ccccc2)c1	none
O=C(c1ccccc1F)n1c2c(c3ccccc31)CCCC2	Mdm2-MdmX inh 56 | Mdm2 MdmX conf 44 | FLuc counter 56
CCOC(=O)c1c(C)[nH]c(C(=O)COC(=O)c2ccccc2NC(=O)c2ccco2)c1C	Mdm2-MdmX inh 63.4 | Mdm2 MdmX conf inactive
CCCSc1ccc([C@@H]2[C@H]3C(=O)N(CC)C(=O)[C@H]3[C@]3(C(=O)OC)CCCCN23)cc1	none
O=C(OCC(=O)N1CCN(C(=O)c2ccco2)CC1)c1cc(-c2ccco2)nc2ccccc12	none
Cc1sc2ncnc(NCc3ccccc3)c2c1C	Mdm2-MdmX inh 67.4 | Mdm2 MdmX conf inactive
COC(=O)c1ccc(-c2ccc(OC)c([C@H]3[C@H]4C=CC[C@@H](C)[C@@H]4C(=O)N3Cc3ccccc3)c2)cc1	Mdm2-MdmX inh 62 | Mdm2 MdmX conf 45 | FLuc counter 46
COc1cc(C2C(C#N)=C(N)Oc3cc(N)ccc32)cc(OC)c1OC (stereo not given)	Mdm2-MdmX inh 88 (no result: CSC inhib, aSyn 5UTR inh) | Mdm2 MdmX conf 66 | FLuc counter 68
N=c1c2c(ncn1Cc1ccco1)Oc1c(ccc3ccccc13)C2c1ccccc1 (stereo not given)	CSC inhib 102, Mdm2-MdmX inh 70 (no result: Beta apoptosis) | Mdm2 MdmX conf 70 | FLuc counter 55
COc1ccc(-n2c(-c3ccccc3)c[n+]3c2CCC3)cc1	none
O=C(Nc1nc2ccccc2n1CCOc1ccccc1)c1ccco1	Mdm2-MdmX inh 52.9 (no result: CSC inhib) | Mdm2 MdmX conf inactive
COc1ccc(NC(=O)c2cc(-c3ccccn3)nc3ccccc23)cc1S(=O)(=O)N(C)C	none (no result: CSC inhib, aSyn 5UTR inh)
CSc1nc2nccc(/C=C\c3ccccc3)n2n1	Mdm2-MdmX inh 75.2 | Mdm2 MdmX conf 66.2 | FLuc counter inactive
COc1ccc(N(C(=O)CCl)C(C(=O)NC2CCCCC2)c2cccnc2)cc1 (stereo not given)	Mdm2-MdmX inh 96 | Mdm2 MdmX conf 100 | FLuc counter 54
COc1ccc(-n2c(-c3ccc(Br)cc3)c[n+]3c2SC(C)C3)cc1 (stereo not given)	none (no result: Beta apoptosis, CSC inhib)
Cc1ccc(-n2c(N)cc(=O)nc2SCC(=O)NC2CCCCC2)cc1C	none
COc1cc([N+](=O)[O-])cc(/C=N/NC(=O)C(C)Nc2ccccc2C)c1O (stereo not given)	Mdm2-MdmX inh 51 | Mdm2 MdmX conf inactive | FLuc counter 67
Cc1ccc(S(=O)(=O)N2[C@@H](c3cccc(Cl)c3)C(C(=O)O)=CC[C@H]2c2cccc(Cl)c2)cc1	none (no result: aSyn 5UTR inh)
O=C(CN(C(=O)CCC(=O)Nc1nccs1)c1cccc(C(F)(F)F)c1)NCC1CCCO1 (stereo not given)	none (no result: CSC inhib)
O=C(O)COc1ccccc1C(Nc1ccccn1)c1cc(Cl)c2cccnc2c1O (stereo not given)	none
c1ccc(-c2csc3ncnc(NCCCN4CCOCC4)c23)cc1	none
CCCCN1CC(O)=C(c2nc(-c3ccc(Br)cc3)cs2)C1=N	Mdm2-MdmX inh 80.1 | Mdm2 MdmX conf 52.5 | FLuc counter 63.4
CCOC(=O)C1Nc2ccc(C(F)(F)F)cc2C2c3ccccc3CC12 (stereo not given)	Mdm2-MdmX inh 97 | Mdm2 MdmX conf 70 | FLuc counter 43
COc1ccccc1C(=O)Nc1nc2ccc(S(C)(=O)=O)cc2s1	Mdm2-MdmX inh 53 | Mdm2 MdmX conf inactive
c1ccc(CCn2c3ccccc3c3nnc(SCc4ccc5nonc5c4)nc32)cc1	Mdm2-MdmX inh 90.9 (no result: CSC inhib) | Mdm2 MdmX conf 63.0 | FLuc counter 43.5
O=C(NCc1ccc(F)cc1)C1CCN(S(=O)(=O)c2ccc(Br)s2)CC1	none
COCCn1c(=NC(=O)c2ccc(S(=O)(=O)N3CCc4ccccc4C3)cc2)sc2cc(OC)ccc21	Mdm2-MdmX inh 69 (no result: CSC inhib) | Mdm2 MdmX conf inactive
Cc1ccc(-c2nc3ccccc3s2)cc1NC(=S)NC(=O)/C=C/c1ccco1	none
CC(NC(=O)c1cc(-c2ccc(Br)cc2)on1)c1ccccc1 (stereo not given)	Mdm2-MdmX inh 54.1 | Mdm2 MdmX conf inactive
CCN1CCc2nc3ccccc3c(C(=O)Nc3ccc(NC(C)=O)cc3)c2C1	none
CC(C)(C)c1cc(-c2nc(N)nc(N)n2)c(O)c(C(C)(C)C)c1	CSC inhib 126, Mdm2-MdmX inh 68 (no result: aSyn 5UTR inh) | Mdm2 MdmX conf inactive
O=C(NCC(c1ccco1)N1CCc2ccccc2C1)C(=O)Nc1ccc(F)cc1F (stereo not given)	none
COc1ccc(CNC(=O)COc2ccc(C(=O)c3ccc(F)cc3)cc2)cc1	Mdm2-MdmX inh 61 | Mdm2 MdmX conf 47 | FLuc counter 89
Cc1cc(C)n(C(=O)/C(C#N)=N\Nc2ccccc2[N+](=O)[O-])n1	none
Cc1c(NS(=O)(=O)c2cccs2)cccc1-c1nc2cccnc2s1	none
C[C@H]1[C@H](C)CC[C@]2(C(=O)O)CC[C@]3(C)C(=CC[C@@H]4[C@@]5(C)C[C@@H](O)[C@H](O)C(C)(C)[C@@H]5CC[C@]43C)[C@H]12	CSC inhib 95, Mdm2-MdmX inh 68 | Mdm2 MdmX conf inactive
O=C(N/N=C/c1ccc(Cl)cc1)c1cc2c(s1)-c1ccccc1CC2	Mdm2-MdmX inh 65.2 | Mdm2 MdmX conf 60.5 | FLuc counter 47.0
O=C(CCN1C(=O)C2CC=CCC2C1=O)Nc1ccc(S(=O)(=O)N2CCCCC2)cc1 (stereo not given)	none (no result: Bfl-1 A1 inh, Beta apoptosis, CSC inhib, aSyn 5UTR inh)
COc1ccccc1NC(=O)c1ccc(N2CC3CC(C2)c2cccc(=O)n2C3)c(NC(=O)c2ccncc2)c1 (stereo not given)	none
COC(=O)c1ccc(COc2ccccc2/C=C(\C#N)C(=O)Nc2ccccc2C)cc1	none (no result: CSC inhib)
CCC(=O)Nc1cccc(C(=O)/C=C/c2ccccc2)c1	Mdm2-MdmX inh 95 | Mdm2 MdmX conf inactive | FLuc counter inactive
Cc1ccc(C(=O)c2ccc(O)cc2)cc1C	none (no result: aSyn 5UTR inh)

High-throughput results deposited in PubChem BioAssay by several laboratories.
